The list is not random: actives were taken first. Their share in the collection is about 2.1%.
Gli-Sufu block – blocks Gli-Sufu signaling in a luciferase reporter; Sufu-KO-LIGHT fibroblasts, Gli luciferase reporter luminescence; inhibition, % at 5 µM; hit rate 0.74% among 340,000;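 active means inhibition above about 55%, limit read from the data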;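 further: 0% = DMSO-treated cells and 100% = wells with medium but no cells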
GalR3 antagonist – blocks the human galanin receptor 3 | hit rate 0.44% among 360,000 | O60755 | AID 651719 | inhibition, % at 3 µM | HEK293 GalR3-CNG cAMP membrane potential fluorescence; galR3 body fused to GalR1 C-terminus;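 active means inhibition above the screen-wide average plus 3 SD, cut at about 13% in these data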;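 further: forskolin and galanin both at EC90 stimulate the cells; cAMP rise reported by CNG channel membrane potential dye signal; 0% = forskolin plus galanin with DMSO and 100% = forskolin alone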
Target sequence (O60755 1-299 limits assumed): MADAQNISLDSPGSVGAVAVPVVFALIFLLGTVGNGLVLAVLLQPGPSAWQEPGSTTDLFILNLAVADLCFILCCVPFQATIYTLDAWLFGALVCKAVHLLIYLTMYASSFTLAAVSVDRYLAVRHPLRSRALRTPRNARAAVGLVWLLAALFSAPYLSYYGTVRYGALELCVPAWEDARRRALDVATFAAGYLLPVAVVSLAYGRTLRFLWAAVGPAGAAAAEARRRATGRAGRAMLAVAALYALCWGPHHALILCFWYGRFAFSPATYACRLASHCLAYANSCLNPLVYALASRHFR
Env fusion inh – inhibitors of HIV Env-mediated cell fusion | HeLa-JRFL Env/CEM21 cell fusion, luciferase | inhibition, % at 12.3 µM | hit rate 1.1% among 360,000;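 active means mean replicate inhibition score of at least 50 and every replicate individually at or above 50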;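 further: 0% = plate neutral controls and 100% = maraviroc near 300 nM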
aDG glyco act – alpha-DG glycosylation activation; Pro5-aDG cells, alpha-DG glycosylation AlphaScreen (IIH6); 0% Pro5, 100% B10-LARGE cell signal; activation, % at 10 µM; hit rate 0.22% among 360,000; AID 624168;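 active means activation of at least 8% versus controls, or a plate z-score of at least 8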;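 further: Pro5 are CHO cells carrying HIG-tagged alpha-DG that lacks glycosylation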
NR2F2 inh – blocks human COUP-TFII nuclear receptor | hit rate 0.7% among 370,000 | P24468 | HEK293T NGFI-A luciferase reporter, luminescence | inhibition, % at 8.6 µM | AID 686940;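 active means inhibition above a per-plate cutoff, mean inhibition of test wells between control levels plus 3 SD, cut at about 38% in these data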;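 further: cells cotransfected with COUP-TFII expression vector driving the NGFI-A reporter; 0% = median of COUP-TF2 test wells and 100% = reporter-only cells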
Target sequence (P24468 whole entry, looked up): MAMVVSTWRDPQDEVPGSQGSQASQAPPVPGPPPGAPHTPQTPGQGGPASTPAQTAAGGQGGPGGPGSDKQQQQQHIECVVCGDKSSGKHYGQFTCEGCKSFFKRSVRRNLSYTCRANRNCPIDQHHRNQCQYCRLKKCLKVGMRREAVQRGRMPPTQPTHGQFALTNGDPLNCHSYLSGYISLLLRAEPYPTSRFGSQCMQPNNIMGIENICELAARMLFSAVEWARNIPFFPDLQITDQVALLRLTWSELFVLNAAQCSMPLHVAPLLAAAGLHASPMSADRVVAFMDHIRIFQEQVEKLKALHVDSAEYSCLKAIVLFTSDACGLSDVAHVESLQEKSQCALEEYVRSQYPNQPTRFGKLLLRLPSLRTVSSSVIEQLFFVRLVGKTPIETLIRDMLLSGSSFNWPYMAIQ
GalR3 conf – GalR3 (human) antagonism, confirmation; hit rate 59% among 1,600; AID 652245; HEK293 GalR3 CNG cAMP biosensor, membrane potential fluorescence; galR3 fused to GalR1 carboxy tail; challenged with forskolin and galanin at EC90; inhibition, % at 3 µM; shares compounds with GalR3 antagonist;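 active means inhibition above the primary screen's cutoff, the mean inhibition of all screened compounds plus 3 SD, cut at about 13% in these data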;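 further: 0% = forskolin plus galanin and 100% = forskolin alone with DMSO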
CNG parental – counter-screen for GalR3 antagonists: nonspecific agonists in parental HEK-CNG cells | activation, % at 3 µM | HEK293-CNG parental cells, cAMP membrane potential fluorescence; normalised: DMSO wells 0%, forskolin wells 100% | shares compounds with GalR3 antagonist | hit rate 10% among 1,600; in the data active means activation above about 1.3%
VP16 Luc counter – VP16 inhibition counter-screen for COUP-TFII; shares compounds with NR2F2 inh; HEK293 Gal4-VP16 luciferase reporter, luminescence; inhibition, % at 8.5 µM; hit rate 25% among 2,500; in the data active means inhibition above about 13%
NR2F2 inh conf – COUP-TFII (NR2F2) inhibition, confirmation assay; hit rate 45% among 2,500; shares compounds with NR2F2 inh; inhibition, % at 8.5 µM; HEK293 NGFI-A luciferase reporter, luminescence;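 active means mean inhibition over three repeats above a set limit taken from the earlier primary screen, cut at about 38% in these data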;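 further: 100% = cells given the luciferase reporter alone without the COUP-TF2 vector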
* marks the source's active call; other numbers are inactive results; ? = inconclusive; . = no result given; ! = not active in a repeat; [ ] = dose if it differs, or a comment.

SMILES | Gli-Sufu block | GalR3 antagonist | Env fusion inh | aDG glyco act | NR2F2 inh | GalR3 conf | CNG parental | VP16 Luc counter | NR2F2 inh conf
COc1ccc(-c2c[n+]3c(n2-c2ccc(C)cc2)CCCCC3)cc1 | 79* | 71* | 11 | 0 | 71* | 92* | 0 | 10 | 61*
O=C(CSc1nnnn1-c1ccc(Cl)cc1)Nc1cccnc1Cl | 8 | -13 | 18 | 1 | 16 | . | . | . | .
CC1CCC2C(=O)N(c3ccc(Cc4ccncc4)cc3)C(=O)C2C1 (configuration not stated) | 43 | 91* | 43 | 3 | 45* | 109* | -1 | 5 | 37
CC(C)NC(=O)N(C)C[C@H]1Oc2cc(C#Cc3ccc(F)cc3)ccc2S(=O)(=O)N([C@@H](C)CO)C[C@H]1C | . | . | 8[16.7 µM] | . | . | . | . | . | .
O=C(CCCN1C(=O)/C(=C/c2cccs2)SC1=S)NNC(=O)c1ccccc1O | -2 | -2 | -12 | 1 | 0 | . | . | . | .
C[C@H](CO)N1C[C@H](C)[C@@H](CN(C)C(=O)C2CCC2)Oc2ncc(C#CCc3ccccc3)cc2C1=O | . | . | -1[16.7 µM] | . | . | . | . | . | .
CCC(NC(=O)c1ccccc1NC(=O)C(C)(C)C)C(=O)N1CCCC1 (configuration not stated) | -22 | 15* | -10 | 0 | 2 | 7 | 0 | . | .
O=C(Nc1ccc(S(=O)(=O)N2CCCC2)cc1)c1ccc(CN2CCc3ccccc3C2)cc1 | 52 | 96* | ? | 3 | 77* | 105* | -1 | 0 | 71*
CC1CCN(C(=O)c2ccc3c(c2NCCO)C(=O)c2ccccc2C3=O)CC1 | 6 | -1 | . | 0 | 2 | . | . | . | .
O=C(Nc1ccc(Cc2ccncc2)cc1)c1ccc(S(=O)(=O)N2CCCC2)cc1 | 42 | 73* | 17 | 4 | 69* | 94* | 0 | 11 | 52*
Cc1ccc(-n2ncc3c2CCCC3NC(=O)c2ocnc2C)cc1C (configuration not stated) | 59* | 101* | . | 3 | 66* | 113* | 0 | 6 | 61*
O=C(c1cc(COc2ccc3ncccc3c2)on1)N1CCCC1 | 36 | 101* | -17 | 1 | 46* | 30* | 0 | -40 | 24
c1ccc(CCn2nnc3ccccc32)cc1 | -59 | -7 | -19 | 0 | -15 | . | . | . | .
Cn1c(SCc2nc(-c3ccccc3)no2)nnc1-c1cccs1 | 3 | -7 | -86 | 0 | 2 | . | . | . | .
COc1ccccc1S(=O)(=O)N(C)C[C@H]1OCc2ccccc2-c2c(n(C)c3ccccc23)C(=O)N([C@H](C)CO)C[C@@H]1C | . | . | 10[16.7 µM] | . | . | . | . | . | .
Cc1ccc(NC(=O)CSc2ncnc3ccccc23)cc1S(=O)(=O)N1CCCCC1 | 5 | 85* | 37 | 1 | 39* | 104* | -1 | -7 | 8
Fc1ccc(CN2CCN(c3ncc(Cc4ccccc4)cn3)CC2)c(Cl)c1 | . | 82* | 39 | . | 51* | 109* | 0 | 6 | 47*
Cn1nccc1C(=O)NC1CCCc2c1cnn2-c1ccc(C(C)(C)C)cc1 (configuration not stated) | 76* | 109* | 24 | 6 | 69* | 122* | 0 | -4 | 69*
Cc1cc(C(=O)NC2CCCc3c2cnn3-c2cccc(C)c2C)n(C)n1 (configuration not stated) | 81* | 100* | 36 | 2 | 67* | 105* | -1 | 8 | 68*
CC(=O)N(C)C[C@@H]1Oc2cc(-c3cncnc3)ccc2S(=O)(=O)N([C@H](C)CO)C[C@H]1C | . | . | -13[16.7 µM] | . | . | . | . | . | .
CCC(=O)N(C)C[C@H]1Oc2ncc(-c3ccccc3OC)cc2C(=O)N([C@@H](C)CO)C[C@H]1C | . | . | -5[16.7 µM] | . | . | . | . | . | .
O=C(C[C@H]1CC[C@H](NS(=O)(=O)c2ccc(F)cc2)[C@H](CO)O1)NCc1ccc(Cl)c(Cl)c1 | . | . | -9[16.7 µM] | . | . | . | . | . | .
C[C@H](O)C#Cc1cnc2c(c1)C(=O)N([C@H](C)CO)C[C@@H](C)[C@H](CN(C)C(=O)Cc1ccccn1)O2 | . | . | -16[16.7 µM] | . | . | . | . | . | .
COc1ccc(-c2noc(CCC(=O)NCCCN3CCC(Cc4ccccc4)CC3)n2)cc1 | 2 | 76* | 15 | 5.5* | 34 | -3 | 6.1* | . | .
CN(C)CC(=O)N[C@@H]1CC[C@@H](CCNC(=O)Nc2ccc(C(F)(F)F)cc2)O[C@H]1CO | . | . | -2[16.7 µM] | . | . | . | . | . | .
SMILES | Gli-Sufu block | GalR3 antagonist | Env fusion inh | aDG glyco act | NR2F2 inh | GalR3 conf | CNG parental | VP16 Luc counter | NR2F2 inh conf
c1ccc(CNc2ncnc3ccccc23)cc1 | 40 | 93* | 106*! | 5 | 64* | 86* | 0 | 8 | 53*
C[C@@H]1CN([C@H](C)CO)C(=O)c2cccc(NC(=O)C3CCCCC3)c2O[C@@H]1CN(C)S(=O)(=O)c1ccc(Cl)cc1 | . | . | -11[16.7 µM] | . | . | . | . | . | .
COc1ccc(NC(=O)COc2ccc(N(C)S(=O)(=O)c3ccc(Cl)cc3)cc2)cc1OC | 26 | 91* | 57* | 1 | 59* | 85* | 0 | 2 | 58*
Cc1cc(OCC(=O)Nc2ccncc2)cc(C)c1Cl | -16 | 16* | 8 | 1 | 57* | 37* | 0 | -5 | 32
CC(C)NC(=O)N(C)C[C@H]1OCCCC[C@H](C)Oc2ccc(NC(=O)c3ccccc3)cc2C(=O)N([C@@H](C)CO)C[C@@H]1C | . | . | -25[16.7 µM] | . | . | . | . | . | .
CCC(=O)N(C)C[C@H]1Oc2cc(-c3ccccc3C)ccc2S(=O)(=O)N([C@H](C)CO)C[C@H]1C | . | . | 37[16.7 µM] | . | . | . | . | . | .
Nc1ccc(S(=O)(=O)N2CCc3ccccc32)cc1 | -10 | -10 | -6 | 0 | 12 | . | . | . | .
CCC(C)NS(=O)(=O)c1ccc(S(=O)(=O)N(CCc2ccc(OC)c(OC)c2)Cc2cccs2)cc1 (configuration not stated) | 1 | 26* | 48 | 2 | 58* | 56* | -1 | 9 | 48*
CC(C)C(NC(=O)Cc1ccccc1)C(=O)N1CCN(c2cccc(Cl)c2)CC1 (configuration not stated) | 10 | 44* | . | 3 | 65* | 0 | 0 | 1 | 13
C[C@H]1CN([C@@H](C)CO)C(=O)CCCn2cc(nn2)CO[C@@H]1CN(C)Cc1ccc2c(c1)OCCN2C | . | . | 22[16.7 µM] | . | . | . | . | . | .
C[C@@H]1CN([C@@H](C)CO)C(=O)c2cccc(NC(=O)c3cnccn3)c2O[C@@H]1CN(C)C(=O)Nc1ccc(F)cc1 | . | . | -4[16.7 µM] | . | . | . | . | . | .
Cc1c(Cl)cccc1NC(=O)N1CCCN(c2nc(-c3ccccc3)ns2)CC1 | 14 | 34* | 55* | 0 | 57* | 99* | -1 | 8 | 51*

High-throughput results from PubChem.
